# Experimental data from PMC5540273 (PLoS ONE, 2017).
# Where two headings read alike, the source gives them in different places.
# Columns and labels:
# BUB1 = conditions: concentration: 1 μM, replicates: in singlicate; n = 1
# CAMK1B = conditions: concentration: 1 μM, replicates: in singlicate; n = 1
# CAMK1D = conditions: concentration: 1 μM, replicates: in singlicate; n = 1
# CAMK1G = conditions: concentration: 1 μM, replicates: in singlicate; n = 1
# CAMK1 = conditions: concentration: 1 μM, replicates: in singlicate; n = 1
# CAMK2A = conditions: concentration: 1 μM, replicates: in singlicate; n = 1
# CAMK2B = conditions: concentration: 1 μM, replicates: in singlicate; n = 1
# CAMK2D = conditions: concentration: 1 μM, replicates: in singlicate; n = 1
# CAMK2G = conditions: concentration: 1 μM, replicates: in singlicate; n = 1
# CAMK4 = conditions: concentration: 1 μM, replicates: in singlicate; n = 1
# CAMKK1 = conditions: concentration: 1 μM, replicates: in singlicate; n = 1
# CAMKK2 = conditions: concentration: 1 μM, replicates: in singlicate; n = 1
# CASK = conditions: concentration: 1 μM, replicates: in singlicate; n = 1
# CDC2L1 = tested on: T1, CDC2L1; conditions: concentration: 1 μM, replicates: in singlicate; n = 1
# T1 construct: gene CDK11B
# CDC2L2 = conditions: concentration: 1 μM, replicates: in singlicate; n = 1
# CDC2L5 = tested on: T2, CDC2L5; conditions: n = 1
# T2 construct: gene CDK13
# CDK11 = tested on: T3, CDK11; conditions: concentration: 1 μM, replicates: in singlicate; n = 1
# T3 construct: gene CDK19
# CDK2 = conditions: concentration: 1 μM, replicates: in singlicate; n = 1
# CDK3 = conditions: concentration: 1 μM, replicates: in singlicate; n = 1
# CDK4-cyclinD1 = conditions: n = 1
# [1] = concentration: 1 μM, replicates: in singlicate
# 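Further: KINOMEscan kinase panel screen.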
smiles,measurement,setting,value
COc1cc(Nc2nccc(N3CCC(NC(=O)c4cccc(NC(C)=O)c4)C3)n2)cc(OC)c1OC (centres unmarked) [GSK1379754],%Inh,BUB1,0%
same,%Inh,CAMK1B,7%
same,%Inh,CAMK1D,27%
same,%Inh,CAMK1G,6%
same,%Inh,CAMK1,40%
same,%Inh,CAMK2A,0%
same,%Inh,CAMK2B,0%
same,%Inh,CAMK2D,0%
same,%Inh,CAMK2G,21%
same,%Inh,CAMK4,0%
same,%Inh,CAMKK1,0%
same,%Inh,CAMKK2,11%
same,%Inh,CASK,1%
same,%Inh,CDC2L1,0%
same,%Inh,CDC2L2,2%
same,%Inh,CDC2L5; [1],0%
same,%Inh,CDK11,20%
same,%Inh,CDK2,2%
same,%Inh,CDK3,0%
same,%Inh,CDK4-cyclinD1; [1],0%
CCc1ccnc(/C=C/c2n[nH]c3cc(Sc4ccccc4C(=O)NC)ccc23)c1,%Inh,BUB1,49%
same,%Inh,CAMK1B,8%
same,%Inh,CAMK1D,0%
same,%Inh,CAMK1G,2%
same,%Inh,CAMK1,0%
same,%Inh,CAMK2A,4%
same,%Inh,CAMK2B,0%
same,%Inh,CAMK2D,9%
same,%Inh,CAMK2G,18%
same,%Inh,CAMK4,0%
same,%Inh,CAMKK1,16%
same,%Inh,CAMKK2,11%
same,%Inh,CASK,34%
same,%Inh,CDC2L1,7%
same,%Inh,CDC2L2,2%
same,%Inh,CDC2L5; [1],0%
same,%Inh,CDK11,0%
same,%Inh,CDK2,3%
same,%Inh,CDK3,0%
same,%Inh,CDK4-cyclinD1; [1],16%
N#Cc1c(N2CCOCC2)sc(-c2ccn[nH]2)c1-c1ccc(Cl)cc1,%Inh,BUB1,13%
same,%Inh,CAMK1B,12%
same,%Inh,CAMK1D,19%
same,%Inh,CAMK1G,72%
same,%Inh,CAMK1,24%
same,%Inh,CAMK2A,0%
same,%Inh,CAMK2B,0%
same,%Inh,CAMK2D,47%
same,%Inh,CAMK2G,0%
same,%Inh,CAMK4,4%
same,%Inh,CAMKK1,0%
same,%Inh,CAMKK2,0%
same,%Inh,CASK,0%
same,%Inh,CDC2L1,0%
same,%Inh,CDC2L2,11%
same,%Inh,CDC2L5; [1],0%
same,%Inh,CDK11,7%
same,%Inh,CDK2,0%
same,%Inh,CDK3,5%
same,%Inh,CDK4-cyclinD1; [1],31%
COc1cc2c(cc1OCCN1CCN(C)CC1)ncc1c3ccc(C#N)cc3[nH]c21,%Inh,BUB1,100%
same,%Inh,CAMK1B,19%
same,%Inh,CAMK1D,44%
same,%Inh,CAMK1G,16%
same,%Inh,CAMK1,0%
same,%Inh,CAMK2A,93.5%
same,%Inh,CAMK2B,70%
same,%Inh,CAMK2D,92.6%
same,%Inh,CAMK2G,86%
same,%Inh,CAMK4,0%
same,%Inh,CAMKK1,86%
same,%Inh,CAMKK2,70%
same,%Inh,CASK,8%
same,%Inh,CDC2L1,7%
same,%Inh,CDC2L2,7%
same,%Inh,CDC2L5; [1],0%
same,%Inh,CDK11,0%
same,%Inh,CDK2,2%
same,%Inh,CDK3,0%
same,%Inh,CDK4-cyclinD1; [1],0%
COc1ccc(Nc2nccc(N3CCC(NC(=O)Nc4cc(C)ccc4C)C3)n2)cc1 (centres unmarked) [GSK1379741],%Inh,BUB1,33%
same,%Inh,CAMK1B,13%
same,%Inh,CAMK1D,0%
same,%Inh,CAMK1G,0%
same,%Inh,CAMK1,0%
same,%Inh,CAMK2A,0%
same,%Inh,CAMK2B,0%
same,%Inh,CAMK2D,0%
same,%Inh,CAMK2G,0%
same,%Inh,CAMK4,0%
same,%Inh,CAMKK1,0%
same,%Inh,CAMKK2,0%
same,%Inh,CASK,3%
same,%Inh,CDC2L1,0%
same,%Inh,CDC2L2,0%
same,%Inh,CDC2L5; [1],0%
same,%Inh,CDK11,70%
same,%Inh,CDK2,0%
same,%Inh,CDK3,7%
same,%Inh,CDK4-cyclinD1; [1],0%
COc1ccc(COc2cc(-n3cnc4ccccc43)sc2C(N)=O)cc1 [GSK1024304],%Inh,BUB1,9%
same,%Inh,CAMK1B,0%
same,%Inh,CAMK1D,6%
same,%Inh,CAMK1G,8%
same,%Inh,CAMK1,7%
same,%Inh,CAMK2A,0%
same,%Inh,CAMK2B,0%
same,%Inh,CAMK2D,0%
same,%Inh,CAMK2G,23%
same,%Inh,CAMK4,0%
same,%Inh,CAMKK1,4%
same,%Inh,CAMKK2,13%
same,%Inh,CASK,0%
same,%Inh,CDC2L1,0%
same,%Inh,CDC2L2,0%
same,%Inh,CDC2L5; [1],0%
same,%Inh,CDK11,22%
same,%Inh,CDK2,0%
same,%Inh,CDK3,9%
same,%Inh,CDK4-cyclinD1; [1],0%
COc1cc2c(cc1OC[C@@H](O)CO)ncc1c3ccc(C#N)cc3[nH]c21,%Inh,BUB1,94.3%
same,%Inh,CAMK1B,27%
same,%Inh,CAMK1D,0%
same,%Inh,CAMK1G,0%
same,%Inh,CAMK1,0%
same,%Inh,CAMK2A,89%
same,%Inh,CAMK2B,61%
same,%Inh,CAMK2D,84%
same,%Inh,CAMK2G,61%
same,%Inh,CAMK4,0%
same,%Inh,CAMKK1,60%
same,%Inh,CAMKK2,22%
same,%Inh,CASK,0%
same,%Inh,CDC2L1,0%
same,%Inh,CDC2L2,0%
same,%Inh,CDC2L5; [1],0%
same,%Inh,CDK11,20%
same,%Inh,CDK2,0%
same,%Inh,CDK3,19%
same,%Inh,CDK4-cyclinD1; [1],0%
O=C1Cc2cc(Nc3nc(NCc4cccc(S(=O)(=O)C(F)(F)F)c4)ncc3C(F)(F)F)ccc2N1,%Inh,BUB1,34%
same,%Inh,CAMK1B,11%
same,%Inh,CAMK1D,0%
same,%Inh,CAMK1G,2%
same,%Inh,CAMK1,0%
same,%Inh,CAMK2A,0%
same,%Inh,CAMK2B,0%
same,%Inh,CAMK2D,5%
same,%Inh,CAMK2G,8%
same,%Inh,CAMK4,4%
same,%Inh,CAMKK1,9%
same,%Inh,CAMKK2,3%
same,%Inh,CASK,0%
same,%Inh,CDC2L1,9%
same,%Inh,CDC2L2,0%
same,%Inh,CDC2L5; [1],12%
same,%Inh,CDK11,8%
same,%Inh,CDK2,0%
same,%Inh,CDK3,0%
same,%Inh,CDK4-cyclinD1; [1],5%
O=c1cc(N2CCOCC2)nc2n(Cc3cccc(Cl)c3Cl)c(C3CC3)nn12 [GSK2358994],%Inh,BUB1,0%
same,%Inh,CAMK1B,0%
same,%Inh,CAMK1D,0%
same,%Inh,CAMK1G,5%
same,%Inh,CAMK1,0%
same,%Inh,CAMK2A,25%
same,%Inh,CAMK2B,10%
same,%Inh,CAMK2D,18%
same,%Inh,CAMK2G,0%
same,%Inh,CAMK4,5%
same,%Inh,CAMKK1,3%
same,%Inh,CAMKK2,8%
same,%Inh,CASK,26%
same,%Inh,CDC2L1,0%
same,%Inh,CDC2L2,0%
same,%Inh,CDC2L5; 1 µM,0%
same,%Inh,CDK11,0%
same,%Inh,CDK2,0%
same,%Inh,CDK3,5%
same,%Inh,CDK4-cyclinD1; 1 µM,0%
Cc1nnc(-c2ccc3occ(-c4ccc(C(C)O)cc4)c3c2)o1 (centres unmarked),%Inh,BUB1,9%
same,%Inh,CAMK1B,0%
same,%Inh,CAMK1D,0%
same,%Inh,CAMK1G,0%
same,%Inh,CAMK1,12%
same,%Inh,CAMK2A,3%
same,%Inh,CAMK2B,0%
same,%Inh,CAMK2D,6%
same,%Inh,CAMK2G,11%
same,%Inh,CAMK4,0%
same,%Inh,CAMKK1,12%
same,%Inh,CAMKK2,14%
same,%Inh,CASK,4%
same,%Inh,CDC2L1,1%
same,%Inh,CDC2L2,4%
same,%Inh,CDC2L5; [1],22%
same,%Inh,CDK11,0%
same,%Inh,CDK2,5%
same,%Inh,CDK3,4%
same,%Inh,CDK4-cyclinD1; [1],0%
